Source: PubChem BioAssay
Sampled rows, rich in hits. Any-hit rate of the full collection: about 2.4%.
D2 PAM-1: positive allosteric modulators of human D2 dopamine receptor | P14416 | DiscoveRx D2 beta-arrestin cells, luminescence, 90 min; 100% = 57 uM dopamine signal | potentiation, % (test concentration not listed) | 360,000 tested, 0.23% active | AID 624464; in the data active means potentiation above about 50%; inconclusive means mostly about 30% to 49%
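D2 cells co-treated with compound plus 50 nM dopamine (EC20) for 90 min at 37 deg C to detect potentiation. Beta-arrestin recruitment was read as enzyme-fragment luminescence after 1 h at ambient temperature. Full response was set by 57 uM dopamine.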
D2 PAM-2: D2 dopamine receptor (human) potentiation | P14416 | AID 485347 | 340,000 tested, 0.34% active | HEK293 T-REx D2, calcium flux, EC20 dopamine potentiation | potentiation, % at 10 µM;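 active means potentiation over 3 SD above the plate norm, cut at about 30% in these data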; further: 0% is about no effect
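Cells plated with tetracycline inducer and held overnight at 30 C; calcium dye loaded 30–90 min at room temperature; baseline taken, compound added and read 180 s; EC20 dopamine then added and read 180 s.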
D2 ag-1: activates the human D2 dopamine receptor | HEK293 T-REx D2 cells, calcium flux agonist mode | activation, % at 2 µM | 340,000 tested, 0.53% active;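 active means activation over 3 SD above normal in the single-dose calcium agonist read, cut at about 30% in these data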; further: 0% is about no effect
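Tetracycline-induced HEK293 T-REx cells with force-coupled D2 receptor, plated overnight at 30 C, loaded with no-wash calcium dye. After a 10 s baseline, compound was pin-added and calcium flux read kinetically for 180 s; calcium rises flagged agonists.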
D2 ag-2: agonists of human D2 dopamine receptor (beta-arrestin); activation, % (no concentration beside the values); P14416; 360,000 tested, 0.084% active; DiscoveRx PathHunter D2 beta-arrestin, luminescence, 90 min; 100% = 57 uM dopamine signal; in the data active means activation above about 40%; inconclusive means between about 15% and that limit
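Agonist mode: compounds alone added to overnight-plated D2 PathHunter cells for 90 min at 37 C, with 57 uM final dopamine (EC100) defining full response. Beta-arrestin recruitment detected by chemiluminescent reagent, read after 1 h at ambient temperature.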
D2 antag: antagonists of human D2 dopamine receptor | HEK293 TREx D2 cells, calcium flux, dopamine EC80 | inhibition, % at 10 µM | 340,000 tested, 2% active | AID 485344; in the data active means inhibition above about 30%; inactive means below that, where a call was filed; further: 0% is about no effect
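Compounds are added to dye-loaded, induced HEK293 T-REx cells coupled to calcium release via D2; after a 3 min kinetic read an EC80 dopamine stimulus is given and fluorescence is recorded for 3 more min.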
D3 ag: activates human D3 dopamine receptor beta-arrestin recruitment | shares compounds with D2 ag-1 | DiscoveRx D3 beta-arrestin cells, luminescence, 90 min | Potency, µM (doses to about 76.9 µM), for the others: at the highest dose activation, most hits filed as activators | 2,300 tested, 4% active | AID 720506;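 further: potency means the concentration at half of the fitted maximal effect; 100% = dopamine control response; nearly all actives have a fitted effect of over 70% in size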
Target sequence (P35462 whole entry, looked up): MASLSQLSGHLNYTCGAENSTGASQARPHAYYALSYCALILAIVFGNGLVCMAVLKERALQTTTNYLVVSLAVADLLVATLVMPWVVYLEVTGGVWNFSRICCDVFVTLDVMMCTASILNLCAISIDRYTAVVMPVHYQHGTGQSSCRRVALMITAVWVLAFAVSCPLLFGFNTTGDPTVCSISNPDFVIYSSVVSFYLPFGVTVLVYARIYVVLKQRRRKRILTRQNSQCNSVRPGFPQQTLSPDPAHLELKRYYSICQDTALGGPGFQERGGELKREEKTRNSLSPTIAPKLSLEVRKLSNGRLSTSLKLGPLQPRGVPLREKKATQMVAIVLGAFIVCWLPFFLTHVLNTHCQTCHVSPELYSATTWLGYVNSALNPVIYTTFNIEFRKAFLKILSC
D2 ag-3: counter-screen for D3 agonists: human D2 dopamine receptor agonism; shares compounds with D2 ag-1; Potency, µM (series often up to 76.9 µM), without a hit: at the top dose activation, most hits filed as activators; DiscoveRx PathHunter D2 beta-arrestin, luminescence, 90 min; response scale: percent relative to full dopamine signal; 2,300 tested, 5.9% active; further: potency means the concentration at half of the fitted maximal effect; % of control where 0% means no effect; nearly all actives have a fitted effect of over 70% in size
Starred values were filed as active, the others as inactive; ? = inconclusive; nt = not tested or not shown. Unless noted, the call rests on the fitted dose curve; in most records, active means well fitted activation curve with a large enough effect; inconclusive means small, poorly fitted or top-dose-only effect; inactive means flat fitted curve, though single readings scatter.

SMILES | D2 PAM-1 | D2 PAM-2 | D2 ag-1 | D2 ag-2 | D2 antag | D3 ag | D2 ag-3
O=C(CN1CCN(c2ccccc2F)CC1)Nc1ccccc1F | -34.5 | -22.1 | 22.5 | 1.0 | -1.2 | -9.0% | -0.1%
COc1cc2c(cc1OC)C(COc1ccc3c(C)cc(=O)oc3c1)N(C(=O)c1cccc(OC)c1OC)CC2 (stereo unspecified) | nt | -0.1 | 0.4 | nt | nt | nt | nt
Cc1cc(NC(=O)Cn2c(=O)oc3cc(S(=O)(=O)N4CCCC4)ccc32)ccc1Br | nt | -5.1 | 0.1 | nt | nt | nt | nt
CC1CN(C(=O)CNC(=O)Cc2cccc3ccccc23)CC(C)O1 (stereo unspecified) | -0.1 | -11.2 | 0.7 | -1.7 | -22.1 | 0.9% | -0.2%
COC(=O)c1[nH]c2cccc(OC)c2c1NC(=O)CCN1CCN(c2ccccc2OC)CC1 | -12.8 | -19.6 | 53.1* | 3.9 | 83.3* | -8.1% | 19.9%
CCC(C)(C)C1CCC2(CC1)NC(=O)N(CC(=O)N(C)Cc1ccc3c(c1)OCCO3)C2=O (stereo unspecified) | 0.2 | -4.2 | -0.3 | 7.1 | 8.5 | 1.0% | 7.3%
O=C(c1ccco1)N1CCN(CC(O)COc2ccc(Br)cc2)CC1 (stereo unspecified) | -3.6 | -18.6 | 76.2* | 5.1 | 77.2* | ? | ?
COc1ccc(COC(=O)NC2CCN(S(=O)(=O)c3ccc(OC)cc3)CC2)cc1 | -4.1 | 10.7 | -0.7 | -0.1 | -8.1 | nt | nt
C=CCC1Cc2c(cccc2[N+](=O)[O-])C(CC=C)N1 (stereo unspecified) | ? | -12.6 | 50.3* | ? | 36.1* | ? | 22.4µM*
Cc1cccc(C)c1NC(=O)CN1CCN(C(=O)CN2C(=O)NC3(CCCCC3C)C2=O)CC1 (stereo unspecified) | 4.6 | -16.7 | 40.3* | 0.7 | 19.6 | 3.7% | 6.2%
CN(C(=O)c1ccc(NC(=O)Cc2ccc(NC(=O)C3CCN(C(=O)c4ccccc4)CC3)cc2)cc1)C1CC1 | -13.8 | 2.4 | 0.6 | -4.1 | -2.5 | -3.6% | -4.5%
C=CC[n+]1c(-c2ccc(Cl)cc2Cl)csc1Nc1c(C)n(C)n(-c2ccccc2)c1=O | -28.2 | -16.0 | 56.6* | -7.5 | 48.9* | -47.9% | -10.4%
CC1CCN(S(=O)(=O)c2ccc(NC(=O)CN3CCN(c4ccccc4)CC3)cc2)CC1 | 9.2 | -28.7 | 44.8* | ? | 59.1* | 2.24µM* | ?
COc1ccc(NC(=O)CSCC(=O)Nc2ccc(S(=O)(=O)N3CCOCC3)cc2)cc1 | 0.4 | -4.3 | 0.4 | 2.4 | 3.6 | 1.3% | 4.2%
COc1ccc(CCC(=O)NNC(=O)Nc2cccc(Cl)c2)cc1 | -5.2 | 5.1 | -0.5 | 0.9 | -7.9 | nt | nt
COCC(=O)Nc1nnc(-c2ccc(C(C)(C)C)cc2)s1 | -9.9 | 6.9 | 2.0 | -9.6 | -1.9 | 16.1% | -0.1%
COc1cccc(NC(=O)NNC(=O)CCc2ccc(O)c(O)c2)c1 | -24.4 | -17.3 | 52.5* | ? | 24.1 | 7.94µM* | 13.5%
Cc1ccc(CN2CCN(C(=O)c3ccco3)CC2)cc1 | 55.5* | 0.7 | 66.1* | 69.8* | 82.5* | ? | 4.47µM*
Cc1ccc(CNC(=O)c2cccc3c2C(=O)c2ccc(N4CCOCC4)cc2S3(=O)=O)cc1 | 2.8 | 1.9 | 1.9 | -7.9 | -3.9 | -1.9% | -2.2%
Cc1ccc(S(=O)(=O)N2C[C@@H]3CCCC[C@@H]3[C@@H](C)[C@H]2c2cn(Cc3ccccc3)c3ncccc23)cc1 | -1.7 | nt | nt | -1.1 | nt | nt | nt
CC(C)c1ccc(OCc2cc(=O)n3c4c(sc3n2)CCCC4)cc1 | nt | 5.1 | 0.2 | nt | nt | nt | nt
Cc1c(C(=O)OCC(=O)N2C(C)CCCC2C)oc2ccccc12 (stereo unspecified) | -9.1 | -1.5 | 30.0 | -1.1 | -11.6 | -9.1% | 13.0%
Cc1ccc(C)n1CCN1CCN(C(=O)c2ccco2)CC1 | -29.5 | 6.5 | 24.8 | 5.9 | 2.7 | 4.3% | 8.8%
COc1ccc(NC(=O)CN2CCN(C(C)=O)CC2)cc1S(=O)(=O)N1CCOCC1 | -2.9 | nt | nt | -9.1 | nt | nt | nt
Cc1ccc(CN2CCN(Cc3cccn3-c3ccccn3)CC2CCO)cc1 (stereo unspecified) | -13.1 | -17.8 | -0.7 | -2.0 | -6.5 | nt | nt
SMILES | D2 PAM-1 | D2 PAM-2 | D2 ag-1 | D2 ag-2 | D2 antag | D3 ag | D2 ag-3
CCOC(=O)C(NC(C)=O)(OCc1ccccc1)C(F)(F)F (stereo unspecified) | 4.0 | -19.9 | 67.4* | 1.0 | -7.3 | 1.1% | -3.5%
COc1ccc(CCNS(=O)(=O)c2cc3c4c(c2)C(C)C(=O)N4CCC3)cc1OC (stereo unspecified) | -4.4 | -6.5 | -0.4 | -3.2 | -10.7 | nt | nt
CC1CCN(C(=S)NC(=O)c2ccco2)CC1 | -6.2 | 15.6 | -0.9 | -0.5 | -9.1 | nt | nt
COc1ccccc1NS(=O)(=O)c1ccc(C(=O)N2CCCCCC2)cc1 | 6.1 | nt | nt | -1.0 | nt | nt | nt
O=C(Nc1ccccc1)c1nc[nH]c1C(=O)NCc1ccccc1 | -9.5 | -15.2 | -0.2 | -7.1 | 12.4 | -10.5% | 3.7%
O=C(CCN1CCN(c2ccccc2F)CC1)Nc1ccccc1F | -19.4 | -2.0 | 55.0* | 7.5 | 86.4* | ? | ?
CCOC(=O)C(NCCc1ccccc1)(NC(=O)CC)C(F)(F)F (stereo unspecified) | 5.9 | -6.3 | 1.9 | 3.2 | -8.3 | 0.4% | 0.6%
Cc1ccc(Nc2nc(N)nc(CN3CCN(C(=O)c4ccco4)CC3)n2)cc1Cl | 14.0 | -25.7 | 66.7* | ? | 38.5* | -4.1% | ?
COCCn1c(=O)[nH]c2cc(C(=O)NCCN3CCN(c4cccc(Cl)c4)CC3)ccc2c1=O | -22.9 | -4.2 | 59.3* | 14.8 | 87.3* | 10.2% | ?
CC(=O)OCC1=C[C@@H]2OC(=O)C3=CO[C@@H](O[C@@H]4O[C@H](CO)[C@@H](O)[C@H](O)[C@H]4O)[C@H]1[C@@H]32 | -5.5 | 1.3 | 0.1 | -2.4 | 4.4 | 0.7% | -2.9%
COc1ccc(N2CC(NC(=O)N3CCN(C(=O)c4ccco4)CC3)CC2=O)cc1OC (stereo unspecified) | -4.2 | -15.2 | 8.9 | -5.3 | 23.2 | nt | nt
Cc1nc(NC(=O)CSc2nncs2)c(Cl)cc1Cl | -6.5 | 2.6 | -0.4 | 0.2 | -27.7 | nt | nt
Cc1ccc(CN2CCN(c3ccccn3)CC2)s1 | 67.6* | 11.6 | -2.0 | 65.0* | 93.6* | ? | 0.159µM*
O=C(CN1CCN(c2ccccc2)CC1)Nc1ccc(Oc2ccccc2)cc1 | 17.6 | -29.5 | 55.3* | 11.4 | 57.7* | ? | ?
CCOc1ccc(Br)cc1S(=O)(=O)NC1CC(C)(C)NC(C)(C)C1 | -5.6 | -14.7 | 27.7 | -3.7 | 16.4 | -9.8% | -3.7%
CCCCCCOc1ccc(NC(=O)CC2C(=O)N(CC)C(=S)N2Cc2ccco2)cc1 (stereo unspecified) | -20.8 | 0.6 | -0.1 | -2.6 | 9.0 | nt | nt
c1ccc2c3c([nH]c2c1)CCNC3 | -8.8 | -26.1 | 20.3 | 0.7 | 12.8 | 23.7% | 9.8%
